From PubChem BioAssay (NCI)
About 79,000 compounds went through this panel and 15% of them were active in at least one assay; those are over-represented in the sample as a whole. No stated cut-off is given here; in the data, active means growth inhibition above about 70%; inactive means the rest.

What was measured:
[1] = NCI Yeast Anticancer Drug Screen. Data for the rad50 strain (AID 155);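 further: 0% = growth of vehicle-only cultures of the same strain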; conditions: S. cerevisiae rad50 strain growth inhibition; at 50.0 µM; hits give high values
Procedure, shortened: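 Readout: growth inhibition relative to vehicle-treated cultures. Compound exposure was carried out in a genetically defined yeast strain deficient in DNA damage repair.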

[2] = NCI Yeast Anticancer Drug Screen. Data for the mec2-1 strain (AID 157); conditions: S. cerevisiae mec2-1 strain, at 50.0 µM, hits give high values
Procedure, shortened: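 mec2-1 yeast strain, carrying an alteration in DNA damage repair or cell cycle control, was exposed to compounds; growth inhibition was measured relative to vehicle-treated controls.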

[3] = NCI Yeast Anticancer Drug Screen. Data for the sgs1 mgt1 strain (AID 161);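 further: 0% = growth of cultures given vehicle only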; conditions: S. cerevisiae sgs1 mgt1 strain, at 50.0 µM, hits give high values
Procedure, shortened: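 Compounds are added to genetically altered yeast, and growth is compared with cultures given vehicle alone to give percent inhibition.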

[4] = NCI Yeast Anticancer Drug Screen. Data for the cln2 rad14 strain (AID 165);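 further: 0% = growth equal to vehicle treated cultures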; conditions: S. cerevisiae cln2 rad14 strain, at 50.0 µM, hits give high values
Procedure, shortened: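 Yeast carrying cln2 and rad14 alterations (cell cycle control and DNA damage repair) were exposed to compounds. Growth inhibition was measured against vehicle-treated controls.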

[5] = NCI Yeast Anticancer Drug Screen. Data for the bub3 strain (AID 167); conditions: S. cerevisiae bub3 mutant strain, at 50.0 µM, hits give high values
Procedure, shortened: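 Readout: yeast growth inhibition, expressed relative to vehicle-only wells. The test organism is a mutant strain from a panel with lesions in DNA repair or checkpoint genes.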

[6] = NCI Yeast Anticancer Drug Screen. Data for the mlh1 rad18 strain (AID 175); conditions: S. cerevisiae mlh1 rad18 strain growth inhibition; at 50.0 µM; hits give high values
Procedure, shortened: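 Growth inhibition of the yeast strain was measured after compound exposure and expressed relative to vehicle-treated controls. The strain carries defined defects in DNA damage repair.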

Measured: growth inhibition

C[P+]1(CCc2ccc(Cl)cc2)CC=CC1
inactive: [1] -4.15% | [2] 5.2% | [3] -2.9% | [4] -18.9% | [5] 0.2% | [6] -3.95%

COc1cc(CCNC2=CC(=O)c3cccnc3C2=O)ccc1O
inactive: [1] 36.4% | [2] 24.1% | [3] 40.2% | [4] 11.8% | [5] 3.8% | [6] 48.2%

O=C(N/N=C/c1ccc(Cl)cc1)c1ccccc1NC(=O)C1CC1
inactive: [1] -3.85% | [2] -14.2% | [3] 28% | [4] -23.6% | [5] 11.8% | [6] 33.2%

c1ccc2scnc2c1
inactive: [1] 21.2% | [2] 7.25% | [3] 13.7% | [4] -24.5% | [5] 29.2% | [6] 37.2%

COc1cc2c(cc1OC)C(=O)/C(=C/c1ccccc1)CC2
inactive: [1] 6.95% | [2] -6.45% | [3] 12.2% | [4] 11.8% | [5] 37% | [6] 28.6%

N#C/C(=N/Nc1ccccc1)c1ccccc1
inactive: [1] 6.5% | [2] 9.1% | [3] -12.1% | [4] -11.2% | [5] 1.85% | [6] -7.95%

CC1=C(C(=O)OC2CC3CCC2(C)C3(C)C)C2Nc3ccccc3N(C)C2O1 (stereo not drawn)
inactive: [1] -4.75% | [2] -8.8% | [3] -3.65% | [4] -3.2% | [5] -8.4% | [6] 6.95%

COC(=O)c1cc(=O)n(C)[nH]1
inactive: [1] -0.55% | [2] 4.7% | [3] 0.75% | [4] -58.2% | [5] 6.65% | [6] -1.05%

O=C1NC(c2ccccc2)(c2ccccc2)C(=O)N1CNc1ccccn1
inactive: [1] -0.4% | [2] -14.8% | [3] -31.8% | [4] 8.95% | [5] -8.3% | [6] 29.6%

CCOC(=O)/C(C#N)=C1/Sc2c(ncn(/N=C/c3ccc(OC)cc3)c2=O)N1c1ccccc1
inactive: [1] 26.7% | [2] -2.85% | [3] 6.45% | [4] -45.3% | [5] -12.8% | [6] 4.4%

CCc1nc(N)nc(N)c1-c1ccc2nn(-c3ccccc3)[n+]([O-])c2c1
inactive: [1] 4.25% | [2] 10.8% | [3] 20% | [4] 14.8% | [5] 14% | [6] 4.85%

CC(C)CN(CC(C)C)C(=O)c1ccc([N+](=O)[O-])cc1
inactive: [1] -7.3% | [2] 22.8% | [3] 16.9% | [4] -26.2% | [5] 38.1% | [6] 20.9%

CCCC(=O)Oc1ccc(Cl)cc1C
inactive: [1] -2.3% | [2] -1.05% | [3] 2.85% | [4] -57.6% | [5] -13.6% | [6] -3.85%

O=C(O)c1cc(-c2ccccc2O)nc2ccccc12
inactive: [1] -19.5% | [2] -7.1% | [3] -5.2% | [4] 16.3% | [5] -1.35% | [6] -1.5%

CC(=O)/C=C/N(C)c1ccc(O)cc1
inactive: [1] 40.6% | [2] 2.3% | [3] -6.45% | [4] 9.3% | [5] 5.55% | [6] -26.2%

CN(C)S(=O)(=O)C(C(=O)Nc1ccccc1)c1ccccc1 (stereo not drawn)
inactive: [1] -1.15% | [2] 13.8% | [3] 3% | [4] -34.7% | [5] -5.95% | [6] -10.5%

Cc1ccc(S(=O)c2ccccc2[N+](=O)[O-])cc1 (stereo not drawn)
inactive: [1] 4.85% | [2] 9.45% | [3] 1.7% | [4] 22% | [5] -0.6% | [6] -2%

O=C(N=C1[Se]C(=Nc2ccccc2)C(=Nc2ccccc2)N1c1ccccc1)c1ccccc1
inactive: [1] 9.45% | [2] 5.1% | [3] 6.55% | [4] 20.6% | [5] 2.75% | [6] 3.25%

CCCCN=C=NCCC[N+](C)(C)C
inactive: [1] 0.4% | [2] 7.2% | [3] 0.9% | [4] 10% | [5] 2.8% | [6] 8.2%

CCOC(=O)c1c(-c2ccc([N+](=O)[O-])cc2)c(C#N)n(-c2ccccc2)c1C
inactive: [1] -1.25% | [2] 36% | [3] 28.4% | [4] -7.95% | [5] 45.1% | [6] 6.1%

COc1cc(NCCCN(CC(C)C)CC(C)C)c2ncccc2c1Cl
inactive: [1] 27.5% | [2] 26.1% | [3] 55% | [4] 19.8% | [5] 27.3% | [6] 38.4%

Cc1[nH]nc(N)c1C(N)=O
inactive: [1] 5.2% | [2] 2.5% | [3] 26.6% | [4] 1.2% | [5] 0.85% | [6] 5.85%

O=CC(=O)c1cccc([N+](=O)[O-])c1
inactive: [1] 3.55% | [2] 7.75% | [3] -3.6% | [4] 11.4% | [5] -29.2% | [6] 10.4%

S=c1sc2c(Cl)nc(Cl)nc2n1-c1ccccc1
inactive: [1] -17.2% | [2] -4.95% | [3] -13.6% | [4] -1% | [5] 9.65% | [6] -11.2%

COC(=O)C(C)S(=O)(=O)O (stereo not drawn)
inactive: [1] -12.2% | [2] -2.5% | [3] 9.35% | [4] -80.5% | [5] 2.9% | [6] 0.3%

CCCCCC/C=C/CCCCCCCC(=O)O
inactive: [1] 3.15% | [2] -25.1% | [3] 5.3% | [4] -9.9% | [5] -1.75% | [6] -16.9%

CCOC(=O)NCS(=O)(=O)N1CCOCC1
inactive: [1] 25.6% | [2] 9.25% | [3] 8% | [4] 19.6% | [5] 3.45% | [6] 9.7%

CC(C)C(=O)OCCCc1ccccc1
inactive: [1] 11.7% | [2] -5.3% | [3] 1.8% | [4] 7.45% | [5] 21.5% | [6] 12.8%

O=[N+]([O-])c1ccc(Nc2ccc(Cl)cc2)c2nonc12
inactive: [1] -24.7% | [2] -7.9% | [3] 25.7% | [4] 18.4% | [5] 8.85% | [6] 23.4%

O=C(O)c1cc(C(=O)O)cc(N(CCO)CCO)c1
inactive: [1] -19.1% | [2] -6.45% | [3] -6.8% | [4] -17.6% | [5] 21.8% | [6] -14.2%

O=C1C2C(C(=O)N1c1ccccc1)C1([N+](=O)[O-])C=C3c4ccccc4N(C(=O)c4ccccc4)C32C2C(=O)N(c3ccccc3)C(=O)C21 (stereo not drawn)
inactive: [1] -24.9% | [2] 12.8% | [3] -15.4% | [4] 36.3% | [5] -6.35% | [6] -4.9%

Cn1c([N+](=O)[O-])cnc1COc1ccc(OCc2ncc([N+](=O)[O-])n2C)cc1
inactive: [1] 4.45% | [2] -20.1% | [3] -0.55% | [4] 27.6% | [5] 0.4% | [6] -2.7%

CNC(=O)c1ccccc1Cl
inactive: [1] -0.55% | [2] 6.9% | [3] 10.8% | [4] 4.65% | [5] 3.9% | [6] 19.2%

COc1ccc(CCN(C)C2c3ccccc3C=Cc3ccccc32)cc1OC
inactive: [1] 30.5% | [2] 2.4% | [3] 3.35% | [4] -16.2% | [5] -1.85% | [6] 8.65%

S=c1nc[nH]c2c1CN(Cc1ccccc1)CC2
inactive: [1] -43.6% | [2] -2.25% | [3] 4.6% | [4] -23.4% | [5] -4.95% | [6] -6.8%

O=S(Nc1ccc(Cl)cc1)c1ccccc1 (stereo not drawn)
inactive: [1] 10% | [2] 10.9% | [3] 31.1% | [4] 4.1% | [5] 18.1% | [6] 2.3%

Fc1ccc2nncc(/C=C/c3ccccn3)c2c1
inactive: [1] 41.8% | [2] -3.55% | [3] 4.2% | [4] -16.9% | [5] 24.2% | [6] 19.4%

O=C(NCCCCl)c1c(O)c2ccccc2[nH]c1=O
inactive: [1] 58.8% | [2] 25.5% | [3] 52% | [4] 18.1% | [5] 46.2% | [6] 27.8%
